Bioassay records from PubChem.
FadD28 binding – M. tuberculosis FadD28 bisubstrate binding inhibition; inhibition, % at 12.5 µM; 360,000 compounds, 0.22% hits; FadD28 bisubstrate probe binding, fluorescence polarization; in the data active = inhibition above about 8.5%, passing the limit was not always enough
BioA inh-1 – blocks M. tuberculosis BioA enzyme activity | purified M. tuberculosis BioA enzyme, plate reader | 360,000 compounds, 0.096% hits | inhibition, % at 9.99 µM; in the data active = inhibition above about 40%
Vc quorum ag – induces V. cholerae light production without autoinducers | V. cholerae BH1578 lux reporter, luminescence, 6 h | activation, % at 18.7 µM | 350,000 compounds, 0.16% hits | AID 588436; in the data active = activation mostly above about 9.7%, no sharp cut-off
TcdB inh – TcdB glycohydrolase inhibition | AID 652162 | inhibition, % at 9.99 µM | TcdB glycohydrolase enzymatic assay, plate reader | 350,000 compounds, 0.24% hits; in the data active = inhibition above about 10%
Y pestis TopoI – inhibitors of Yersinia pestis topoisomerase I; Y. pestis Topo-I cleavage product accumulation, plate reader; activity, % at 10 µM; 360,000 compounds, 0.064% hits; in the data active = activity above about 50%, passing the limit was not always enough
BioA inh-2 – blocks M. tuberculosis BioA aminotransferase; purified BioA enzyme, plate reader, dose response; 310 tested, under 10 active; shares compounds with BioA inh-1; max activity, %; AID 651679;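 note: top concentration of the dilution series was 10 µM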
Target sequence (P9WQ81 whole entry, looked up): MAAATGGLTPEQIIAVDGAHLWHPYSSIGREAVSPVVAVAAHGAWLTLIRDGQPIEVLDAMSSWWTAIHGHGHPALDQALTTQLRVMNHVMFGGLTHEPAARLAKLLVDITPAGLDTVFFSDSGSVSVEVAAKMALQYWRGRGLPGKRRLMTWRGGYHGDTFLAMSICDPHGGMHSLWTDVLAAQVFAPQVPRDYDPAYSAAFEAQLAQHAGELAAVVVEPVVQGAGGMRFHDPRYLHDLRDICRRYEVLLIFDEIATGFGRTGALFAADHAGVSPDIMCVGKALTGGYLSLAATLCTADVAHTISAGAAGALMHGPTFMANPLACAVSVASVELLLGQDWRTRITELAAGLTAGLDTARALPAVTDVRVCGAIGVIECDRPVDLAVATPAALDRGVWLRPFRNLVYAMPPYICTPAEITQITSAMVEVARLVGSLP
HepG2 cytotox – cytotoxicity in HepG2 cells. plate reader. 310 tested, under 10 active. max activity, %. shares compounds with BioA inh-1
3T3 cytotox 5 – cytotoxicity in NIH3T3 cells. activity change, negative = cytotoxicity, % at 26 µM. AID 651900. shares compounds with BioA inh-1. 310 tested, under 10 active. plate reader
A number is an active result; - = inactive; . = no result shown. This is a sample that favours compounds with a hit; in the whole collection about 0.61% have one here. Unless noted, the rule behind the calls is not given here.

SMILES	FadD28 binding	BioA inh-1	Vc quorum ag	TcdB inh	Y pestis TopoI	BioA inh-2	HepG2 cytotox	3T3 cytotox 5
C[C@H](CO)N1C[C@H](C)[C@H](CN(C)S(=O)(=O)c2cn(C)cn2)Oc2ncc(/C=C/c3ccccc3)cc2C1=O	.	-	.	-	.	.	.	.
O=C(c1cccc(F)c1)N1CC[C@@H]2[C@H]1c1cc(-c3ccccc3)ccc1N[C@@H]2CO	.	.	.	-	.	.	.	.
COc1ccc2c(c1)c(C(=O)CN1CCC3(CC1)OCCO3)c(C)n2Cc1ccccc1	-	59.4	-	.	-	-	-	-
CO[C@H]1CN(C)C(=O)c2ccc(NC(=O)Nc3c(C)noc3C)cc2OC[C@H](C)N(CCC(F)(F)F)C[C@@H]1C	.	.	.	-	.	.	.	.
O=C(Nc1ccc(N2CCOCC2)c(Cl)c1)c1cccnc1	-	47.3	-	.	-	-	-	-
COCCN1C(=O)NC(=O)/C(=C\c2ccc(F)cc2)C1=O	-	-	-	-	-	.	.	.
COc1ccc(S(=O)(=O)N(C)C[C@@H]2OCCCC[C@@H](C)Oc3ccc(NS(=O)(=O)c4cn(C)cn4)cc3C(=O)N([C@H](C)CO)C[C@H]2C)cc1	.	-	.	-	.	.	.	.
COc1ccc(NC2CCCN(C(=O)c3ccc(C(C)=O)s3)C2)cc1 (stereo not given)	-	83.7	-	-	-	-	-	-
O=C(CN1CCOCC1)N1CC2(C1)[C@H](c1ccccc1)[C@H](CO)N2Cc1ccc(F)cc1	.	.	.	-	.	.	.	.
CC(Oc1ccc2ccc(=O)oc2c1)C(=O)N1CCOCC1 (stereo not given)	-	66.0	-	-	-	-	-	-
CCOC(=O)c1c(N)sc(C(N)=O)c1C	-	57.9	-	.	-	-	-	-
NC(=O)N/N=C/c1ccc(N2CCOCC2)s1	-	.	-	-	-	.	.	.
Cc1cc(C(=O)CSc2nncs2)c(C)n1-c1ccc2c(c1)OCO2	-	49.3	-	.	-	-	-	-
Cn1nc(-c2ccc(C(=O)NCC3CCCO3)cc2)c2ccccc2c1=O (stereo not given)	-	-	-	.	-	.	.	.
CCCNC(=O)[C@H]1[C@H](CO)[C@H]2Cn3c(cccc3=O)[C@H]2N1Cc1cccc(F)c1	.	.	.	-	.	.	.	.
CC(C)(C)OC(=O)CNC(=O)c1[nH]cnc1C(=O)Nc1ccc(CNC(=O)OC(C)(C)C)cc1	-	-	-	-	-	.	.	.
Cc1cc(C)c(C(=O)C(C)OC(=O)Cn2cnc3c2c(=O)n(C)c(=O)n3C)cc1C (stereo not given)	-	.	-	-	-	.	.	.
NC(=O)C1CCN(C(=O)c2ccc3c(=O)n(Cc4ccco4)c(SCC(=O)c4ccccc4)nc3c2)CC1	-	-	-	-	-	.	.	.
O=C(Nc1cccnc1)c1ccc(N2CCOCC2)c([N+](=O)[O-])c1	-	49.2	-	-	-	-	-	-
O=C(NC1CCCc2c1cnn2-c1cc(F)cc(F)c1)c1ccc[n+]([O-])c1 (stereo not given)	-	64.6	-	-	-	-	-	-
CCNC(=O)[C@@H]1[C@@H](CO)[C@@H]2Cn3c(ccc(-c4cccnc4)c3=O)[C@@H]2N1Cc1ccc2c(c1)OCO2	.	64.5	.	-	.	-	-	-
C/C=C/c1ccc2c(c1)O[C@@H](CN(C)C(=O)Cc1cccnc1)[C@H](C)CN([C@H](C)CO)S2(=O)=O	.	55.9	.	-	.	-	-	-
CC(C)NC(=O)N(C)C[C@H]1Oc2ccc(NC(=O)Cc3ccccc3)cc2C(=O)N([C@@H](C)CO)C[C@@H]1C	.	-	.	-	.	.	.	.
CCCCn1nnnc1NCc1cccnc1	-	-	-	.	-	.	.	.
O=C(C[C@@H]1C[C@@H]2c3cc(NC(=O)c4cccnc4)ccc3O[C@@H]2[C@@H](CO)O1)NCCc1ccccc1	.	41	.	-	.	-	-	-
SMILES	FadD28 binding	BioA inh-1	Vc quorum ag	TcdB inh	Y pestis TopoI	BioA inh-2	HepG2 cytotox	3T3 cytotox 5
CN1c2ccc(-c3cccc(F)c3)cc2[C@H]2[C@H](CCN2C(=O)c2ccncc2)[C@@H]1CO	.	69	.	.	.	-	-	-
Cc1nnc(N2CCC(C(=O)N3CCCCC3)CC2)c2nn(-c3ccc(Cl)cc3)c(C)c12	-	51.0	-	.	-	-	-	-
CCCNC(=O)c1ccc2c(=O)c(O)c(-c3ccc(Cl)c([N+](=O)[O-])c3)[nH]c2c1	-	-	-	-	-	.	.	.
COc1cc(-c2n[nH]c(=S)n2C(C)c2ccccc2)cc(OC)c1OC (stereo not given)	-	64.4	-	-	-	-	-	-
CC(C)CC#Cc1cnc2c(c1)C(=O)N([C@@H](C)CO)C[C@@H](C)[C@@H](CN(C)C(=O)Cc1cccnc1)O2	.	-	.	-	.	.	.	.
Clc1ccc(CSc2nnc(-c3cccnc3)o2)cc1	-	65	-	.	-	-	-	-
COc1ccc(-c2ccc3c(c2)O[C@@H](CN(C)Cc2ccccc2C(=O)O)[C@@H](C)CN([C@H](C)CO)S3(=O)=O)cc1	.	-	.	-	.	.	.	.
C[C@H]1CN([C@@H](C)CO)C(=O)c2cc(NS(C)(=O)=O)ccc2O[C@@H]1CN(C)Cc1ccc(Cl)c(Cl)c1	.	-	.	-	.	.	.	.
COc1cccc(NC(=O)N2C[C@H](O)COC[C@@H]3O[C@@H](CC(=O)N(C)C)CC[C@H]32)c1	.	99	.	-	.	-	-	-
C/C=C/c1ccc2c(c1)O[C@@H](CN(C)C(=O)c1ccc3c(c1)OCO3)[C@@H](C)CN([C@@H](C)CO)S2(=O)=O	.	46.3	.	-	.	-	-	-
COc1cccc(CN2CC3(CN(Cc4ccccn4)C3)c3c([nH]c4cc(OC)ccc34)[C@H]2CO)c1	.	.	.	-	.	.	.	.
Cc1ccccc1S(=O)(=O)NCC[C@H]1CC[C@@H](NC(=O)Nc2cccc(F)c2)[C@H](CO)O1	.	46	.	-	.	-	-	-
Nc1ccc2c(O)cc(S(=O)(=O)O)cc2c1	-	-	-	-	-	.	.	.
CCOC(=O)CNC(=O)c1sc2ncnc(N3CCc4ccccc4C3)c2c1C	-	63	-	-	-	-	-	-
COc1ccc(Nc2c(-c3ccc(C)cc3)nc3cnccn23)cc1	-	.	-	-	-	.	.	.
CCC(Sc1nc2ccsc2c(=O)n1Cc1ccc(C(=O)O)cc1)C(=O)Nc1cccc(OC)c1 (stereo not given)	-	75	-	-	-	-	-	-
C=CCn1c(SCc2c(C(=O)OC)sc(N)c2C(=O)OC)nnc1-c1ccc(Br)cc1	-	59	-	.	-	-	-	-
COc1ccc2c3c(n(C)c2c1)[C@@H](CO)N(C(=O)Nc1ccc(F)cc1)CC31CN(C(=O)Nc2c(C)noc2C)C1	.	.	.	-	.	.	.	.
